Test results published in PubChem BioAssay (NCI).
This is part of a sample that, as a whole, favours compounds with a hit. Of some 79,000 tested, about 15% had one in any assay. No stated cut-off is given here; in the data, active means growth inhibition above about 70%; inactive means the rest.

Assays:
[1] = NCI Yeast Anticancer Drug Screen. Data for the rad50 strain (AID 155);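 further: 0% = growth of vehicle-only cultures of the same strain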; details: S. cerevisiae rad50 strain growth inhibition; at 50.0 µM; active compounds read high
Procedure, shortened: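 Growth of the mutant yeast was measured after compound exposure and referenced to vehicle-treated cultures.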

[2] = NCI Yeast Anticancer Drug Screen. Data for the mec2-1 strain (AID 157); details: S. cerevisiae mec2-1 strain, at 50.0 µM, active compounds read high
Procedure, shortened: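 Compounds were applied to mec2-1 yeast cells. Their growth was then compared with that of vehicle-treated cultures to give growth inhibition.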

[3] = NCI Yeast Anticancer Drug Screen. Data for the sgs1 mgt1 strain (AID 161);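 further: 0% = growth of cultures given vehicle only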; details: S. cerevisiae sgs1 mgt1 strain, at 50.0 µM, active compounds read high
Procedure, shortened: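 Percent growth inhibition was derived by comparing compound-exposed mutant yeast with vehicle-exposed cultures. The strain carries alterations in DNA damage repair.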

[4] = NCI Yeast Anticancer Drug Screen. Data for the cln2 rad14 strain (AID 165);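 further: 0% = growth equal to vehicle treated cultures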; details: S. cerevisiae cln2 rad14 strain, at 50.0 µM, active compounds read high
Procedure, shortened: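 Strain: cln2 rad14 yeast, altered in cell cycle control and DNA damage repair. Read-out: growth inhibition vs vehicle.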

[5] = NCI Yeast Anticancer Drug Screen. Data for the bub3 strain (AID 167); details: S. cerevisiae bub3 mutant strain, at 50.0 µM, active compounds read high
Procedure, shortened: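 Whole-cell yeast assay. The mutant strain was incubated with compounds, and growth inhibition was determined by comparison with vehicle-treated cells.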

[6] = NCI Yeast Anticancer Drug Screen. Data for the mlh1 rad18 strain (AID 175); details: S. cerevisiae mlh1 rad18 strain growth inhibition; at 50.0 µM; active compounds read high
Procedure, shortened: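 A repair-deficient yeast strain is exposed to test compound, and growth is scored relative to vehicle-treated controls.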

Measured: growth inhibition

CC(Cc1ccc(Cl)cc1Cl)NO (stereo not given)
inactive: [1] 15.7% | [2] -12.2% | [3] -15.9% | [4] -25.6% | [5] -43.2% | [6] -2.15%

O=c1[nH]cc([N+](=O)[O-])cc1[N+](=O)[O-]
inactive: [1] 1.5% | [2] -16.6% | [3] -2.25% | [4] 22.7% | [5] -15.6% | [6] 0.5%

ClCCN(CCCl)CC(Cl)COc1cccc2ccccc12 (stereo not given)
inactive: [1] 12.2% | [2] 11.6% | [3] 31.5% | [4] -1.6% | [5] 25.2% | [6] 30.4%

C[C@]12CC[C@H]3[C@@H](CCC4=C(Br)C(=O)CC[C@@H]43)[C@@H]1CC[C@@H]2O
inactive: [1] 9.5% | [2] 2.3% | [3] 10.6% | [4] -19.6% | [5] 2.5% | [6] 19.1%

CCOC(=O)C(C)(Br)CC (stereo not given)
inactive: [1] -19.4% | [2] -3.25% | [3] -17.4% | [4] -81.4% | [5] -22.1% | [6] -7.8%

N.N.NC(CS)C(=O)[O-].NC(CS)C(=O)[O-].[Pt+4] (stereo not given)
inactive: [1] 15% | [2] -4% | [3] 3.25% | [4] -21.6% | [5] -12.8% | [6] 15.4%

Cn1c2c(c3ccccc31)CCN1OCC=C[C@@H](C(=O)O)[C@@H]21
inactive: [1] -8.3% | [2] 3.15% | [3] -6.3% | [4] 5.55% | [5] 42.3% | [6] -8.85%

C[C@]12CCC(=O)C[C@@H]1CC[C@@H]1[C@@H]2CC[C@]2(C)[C@@H](OC(=O)N(CCCl)N=O)CC[C@@H]12
inactive: [1] 36.8% | [2] 33.8% | [3] 24.5% | [4] 55.2% | [5] 29.9% | [6] 60.1%

CC(=O)C(CN1CCCCC1)C(c1ccccc1)c1c(O)c2ccccc2oc1=O (stereo not given)
inactive: [1] 6.8% | [2] -9% | [3] 9.25% | [4] 26.2% | [5] 33% | [6] 9.55%

CC(=O)[CH-]C(C)=O.CC(=O)[CH-]C(C)=O.CC(=O)[CH-]C(C)=O.[Cl-].[Hf+4]
inactive: [1] 3.85% | [2] -1.25% | [3] -16.6% | [4] 21.4% | [5] -9.75% | [6] -6.35%

O=N[O-].[Co].[NH-]CC[NH-].[NH-]CC[NH-].[NH2-]
inactive: [1] 5.35% | [2] 7.5% | [3] -6.25% | [4] 4.95% | [5] 4.85% | [6] -2.4%

O=CNC(CSC(c1ccccc1)c1ccccc1)C(=O)O (stereo not given)
inactive: [1] 0.25% | [2] -5.55% | [3] -10.9% | [4] -26.4% | [5] 20.2% | [6] 4.4%

NC(=Nc1ccccc1)Nc1ccccc1 (tested in a mixture with another compound)
inactive: [1] -1.65% | [2] -12.1% | [3] 1.7% | [4] 13.2% | [5] 6.4% | [6] 6.35%

COC(=O)[C@H]1[C@H]2CCOC1(c1cc(OC)c(OC)c(OC)c1)c1cc3c(cc1[C@H]2O)OCO3
inactive: [1] -5.55% | [2] -63% | [3] -21.6% | [4] -14.3% | [5] -38% | [6] -0.6%

O=C1NC(=S)N/C1=C/c1ccccc1O
inactive: [1] 12.3% | [2] 6.65% | [3] -27.6% | [4] -14.8% | [5] -27.7% | [6] -42.4%

CC(C)(C)C1COP(=O)(C(C)(C)C)OC1 (stereo not given)
inactive: [1] -12.6% | [2] 6.1% | [3] -1.15% | [4] -38.6% | [5] 10.6% | [6] 16.2%

OCC1CCCN2CCCCC12 (stereo not given)
inactive: [1] 1.2% | [2] 0.35% | [3] -4.2% | [4] -39.1% | [5] -20.4% | [6] 7.35%

CCN1C(=O)C(C)C(=O)N(C)C1=O (stereo not given)
inactive: [1] -33.6% | [2] 18.7% | [3] 0.9% | [4] -11.4% | [5] 0.1% | [6] 1.8%

N#CCC(=O)c1ccccc1
inactive: [1] 3.3% | [2] 29.9% | [3] -0.25% | [4] -20.7% | [5] -10.9% | [6] 1.4%

CC(CCC#N)([N+](=O)[O-])[N+](=O)[O-]
inactive: [1] 17.1% | [2] 12.8% | [3] 4.35% | [4] 0.5% | [5] 10.3% | [6] 12.9%
